Experiment [1] has as its target Oxysterols receptor LXR-alpha (Homo sapiens) (UniProt Q13133). Kind of experiment: ATG_LXRa_TRANS: Attagene TRANS-FACTORIAL HepG2 Assay for human Liver X Receptor alpha (LXRa) (AID 2282980). Conditions: HepG2 Attagene TRANS reporter, LXRa transactivation. In a few lines:
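Transfect HepG2 with GAL4-UAS multiplex reporter constructs (TRANS format, chimeric receptor-GAL4); treat 24 h; extract RNA, reverse-transcribe, PCR-amplify, FAM-label, HpaI-digest; resolve fragments by capillary electrophoresis. Upward response vs DMSO.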

Experiment [2] addresses Hepatocyte nuclear factor 4-alpha (Homo sapiens) (UniProt P41235). The experiment in a line: ATG_HNF4a_TRANS: Attagene TRANS-FACTORIAL HepG2 Assay for human Hepatocyte Nuclear Factor 4 alpha (HNF4a) (AID 2282982). As to conditions: HepG2 HNF4a transactivation reporter, mRNA readout. In a few lines: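 Transient MRTU transfection of HepG2, 24 h dosing. Readout: reporter mRNA via RT-PCR + capillary electrophoresis, fluorescence; activity fit upward relative to DMSO control.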

Experiment [3] in a line: ATG_M_32_TRANS: Attagene TRANS-FACTORIAL HepG2 Assay for M32 Transcription Factor (Internal Marker) (AID 2282984).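 Further: transcript level of a background control reporter unit measured by RT-PCR and capillary electrophoresis.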 As to conditions: HepG2 Attagene TRANS M32 internal marker reporter. A digest of the protocol: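 Read-out: fluorescent reporter cDNA fragments resolved by capillary electrophoresis after RT-PCR of total RNA. Transfected HepG2 cells were exposed to chemical for 24 h. Activity scored in the positive direction relative to DMSO.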

The target of experiment [4] is Transcriptional activator Myb (Homo sapiens) (UniProt P10242). The experiment in a line: ATG_Myb_CIS: Attagene CIS-FACTORIAL HepG2 Assay for human Myeloblastosis (Myb) Proto-Oncogene Transcription Factor (AID 2282986; active means hit-call score of the fitted dose curve at least 0.9, where 1 is the maximum; inactive means score below 0.9). Conditions: HepG2 Attagene CIS-FACTORIAL Myb reporter transcription; actives raise or lower the signal. A digest of the protocol:
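HepG2, transient MRTU transfection (cis-element promoters, endogenous TF activity), 24 h compound exposure. Readout: reporter mRNA via RT-PCR, 6-FAM labeling, HpaI digest, capillary electrophoresis. Gain/loss fit vs DMSO.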

Experiment [5] addresses Bile acid receptor (Homo sapiens) (UniProt Q96RI1). The experiment in a line: ATG_FXR_TRANS: Attagene TRANS-FACTORIAL HepG2 Assay for Farnesoid X Receptor (FXR) (AID 2282979).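 Further: hits raise reporter mRNA above DMSO so AC50 marks FXR activation.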 As to conditions: HepG2 Attagene TRANS FXR-GAL4 reporter transcription. In a few lines: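 Transient transfection of HepG2 with multiplexed GAL4-UAS reporter units; exogenous FXR-GAL4 chimera. Dose 24 h → TriZol RNA → oligo(dT) RT → PCR, 6-FAM primer extension, HpaI cut → CE. Gain vs DMSO.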

Experiment [6] is described as follows: ATG_M_06_TRANS: Attagene TRANS-FACTORIAL HepG2 Assay for M06 Transcription Factor (Internal Marker) (AID 2282983).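 Further: reporter transcript level by RT-PCR then capillary electrophoresis fluorescence.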 Conditions: HepG2 Attagene TRANS M06 internal marker reporter. In a few lines:
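Background control endpoint: reporter mRNA from transiently transfected HepG2 after 24 h dosing, detected by RT-PCR with capillary electrophoresis fluorescence. Analysed for gain versus DMSO.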

For experiment [7], the target named is Oxysterols receptor LXR-beta (Homo sapiens) (UniProt P55055). The experiment in a line: ATG_LXRb_TRANS: Attagene TRANS-FACTORIAL HepG2 Assay for human Liver X Receptor beta (LXRb) (AID 2282981). Conditions: HepG2 Attagene TRANS GAL4-LXRb reporter, mRNA. In a few lines:
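Readout: fluorescent reporter mRNA fragments resolved by capillary electrophoresis after RT-PCR. System: transiently transfected human HepG2, exogenous LXRb-Gal4 chimera driving GAL4-UAS reporter, 24 h dosing. Activity fitted upward against DMSO baseline.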

For experiment [8], the target named is Nuclear receptor subfamily 4 group A member 2 (Homo sapiens) (UniProt P43354). Kind of experiment: ATG_NURR1_TRANS: Attagene TRANS-FACTORIAL HepG2 Assay for human Nuclear Receptor Related Protein 1 (NURR1) (AID 2282985). Conditions: HepG2 Attagene TRANS reporter, mRNA readout. A digest of the protocol:
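Read-out: reporter mRNA induction by RT-PCR plus capillary electrophoresis with fluorescence detection, after 24 h dosing of transfected HepG2 cells. Exogenous NR-Gal4 chimera activity drives GAL4-UAS reporter; activity fitted upward versus DMSO.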

For 29 compounds, outcome and AC50 results are on record in PubChem BioAssay (EPA / NIEHS).

Inconclusive results are not listed. The source made the active and inactive calls. How the source made its calls, unless noted: active means hit-call score of the fitted dose curve at least 0.9, where 1 is the maximum; inconclusive means response in the unintended direction; inactive means score below 0.9.

Nuclear receptor subfamily 4 group A member 2 (Homo sapiens), sequence (P43354 whole entry, looked up, the tested form may be a part): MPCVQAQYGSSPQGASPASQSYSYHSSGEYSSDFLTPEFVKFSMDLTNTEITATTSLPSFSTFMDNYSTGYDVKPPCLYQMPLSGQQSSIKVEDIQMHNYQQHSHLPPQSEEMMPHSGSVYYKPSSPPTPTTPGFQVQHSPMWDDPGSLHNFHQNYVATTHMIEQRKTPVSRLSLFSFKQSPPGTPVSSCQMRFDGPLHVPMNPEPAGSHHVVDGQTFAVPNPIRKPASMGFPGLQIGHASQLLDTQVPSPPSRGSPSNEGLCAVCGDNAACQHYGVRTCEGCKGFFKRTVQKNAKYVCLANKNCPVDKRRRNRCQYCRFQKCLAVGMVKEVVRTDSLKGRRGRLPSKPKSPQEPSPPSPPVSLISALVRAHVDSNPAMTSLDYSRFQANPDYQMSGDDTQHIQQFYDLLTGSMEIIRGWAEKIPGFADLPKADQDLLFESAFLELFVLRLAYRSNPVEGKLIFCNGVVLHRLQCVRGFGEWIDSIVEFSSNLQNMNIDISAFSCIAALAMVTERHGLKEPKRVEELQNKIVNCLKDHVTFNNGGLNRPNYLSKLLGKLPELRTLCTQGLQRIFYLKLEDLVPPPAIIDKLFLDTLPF
Transcriptional activator Myb (Homo sapiens), sequence (P10242 whole entry, looked up): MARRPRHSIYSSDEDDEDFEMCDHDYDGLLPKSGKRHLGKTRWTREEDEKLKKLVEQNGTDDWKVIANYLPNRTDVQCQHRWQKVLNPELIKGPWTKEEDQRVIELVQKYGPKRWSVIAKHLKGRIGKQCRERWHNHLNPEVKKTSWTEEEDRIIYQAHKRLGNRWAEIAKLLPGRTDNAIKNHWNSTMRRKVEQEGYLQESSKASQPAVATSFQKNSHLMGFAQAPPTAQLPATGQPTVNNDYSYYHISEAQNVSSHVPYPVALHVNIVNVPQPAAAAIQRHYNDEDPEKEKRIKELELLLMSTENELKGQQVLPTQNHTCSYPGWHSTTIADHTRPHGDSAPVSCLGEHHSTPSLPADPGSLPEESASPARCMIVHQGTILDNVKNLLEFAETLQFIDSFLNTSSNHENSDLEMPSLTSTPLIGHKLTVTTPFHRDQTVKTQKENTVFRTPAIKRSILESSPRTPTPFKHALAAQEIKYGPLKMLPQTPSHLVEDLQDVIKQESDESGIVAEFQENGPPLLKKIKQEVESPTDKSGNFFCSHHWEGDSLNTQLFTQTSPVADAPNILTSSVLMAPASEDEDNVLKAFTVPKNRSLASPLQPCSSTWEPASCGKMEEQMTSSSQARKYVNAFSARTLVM
Bile acid receptor (Homo sapiens), sequence (Q96RI1 whole entry, looked up, the tested form may be a part): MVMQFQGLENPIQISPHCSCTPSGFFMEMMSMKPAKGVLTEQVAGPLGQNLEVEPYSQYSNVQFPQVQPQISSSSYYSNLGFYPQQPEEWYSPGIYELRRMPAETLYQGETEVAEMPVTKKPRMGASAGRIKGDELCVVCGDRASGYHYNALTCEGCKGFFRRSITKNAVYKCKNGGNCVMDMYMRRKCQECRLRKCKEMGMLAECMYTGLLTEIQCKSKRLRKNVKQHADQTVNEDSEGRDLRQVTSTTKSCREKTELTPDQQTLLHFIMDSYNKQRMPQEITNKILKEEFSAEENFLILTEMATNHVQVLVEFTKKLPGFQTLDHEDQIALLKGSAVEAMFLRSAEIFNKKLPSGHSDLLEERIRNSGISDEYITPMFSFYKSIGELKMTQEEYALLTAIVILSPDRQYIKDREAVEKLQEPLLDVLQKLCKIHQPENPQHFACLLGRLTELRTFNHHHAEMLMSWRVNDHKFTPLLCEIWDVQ
Oxysterols receptor LXR-alpha (Homo sapiens), sequence (Q13133 whole entry, looked up, the tested form may be a part): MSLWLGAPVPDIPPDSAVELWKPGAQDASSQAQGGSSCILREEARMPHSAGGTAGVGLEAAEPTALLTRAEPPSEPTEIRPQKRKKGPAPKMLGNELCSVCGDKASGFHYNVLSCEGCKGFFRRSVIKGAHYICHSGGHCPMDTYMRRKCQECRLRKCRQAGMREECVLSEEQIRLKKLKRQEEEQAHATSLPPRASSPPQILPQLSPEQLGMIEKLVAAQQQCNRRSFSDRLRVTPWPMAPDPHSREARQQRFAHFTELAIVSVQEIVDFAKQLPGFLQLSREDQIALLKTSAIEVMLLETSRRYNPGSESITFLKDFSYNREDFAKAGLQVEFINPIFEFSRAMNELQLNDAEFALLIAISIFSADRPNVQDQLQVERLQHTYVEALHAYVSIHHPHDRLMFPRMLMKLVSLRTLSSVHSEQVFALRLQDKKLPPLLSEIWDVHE
Oxysterols receptor LXR-beta (Homo sapiens), sequence (P55055 whole entry, looked up, the tested form may be a part): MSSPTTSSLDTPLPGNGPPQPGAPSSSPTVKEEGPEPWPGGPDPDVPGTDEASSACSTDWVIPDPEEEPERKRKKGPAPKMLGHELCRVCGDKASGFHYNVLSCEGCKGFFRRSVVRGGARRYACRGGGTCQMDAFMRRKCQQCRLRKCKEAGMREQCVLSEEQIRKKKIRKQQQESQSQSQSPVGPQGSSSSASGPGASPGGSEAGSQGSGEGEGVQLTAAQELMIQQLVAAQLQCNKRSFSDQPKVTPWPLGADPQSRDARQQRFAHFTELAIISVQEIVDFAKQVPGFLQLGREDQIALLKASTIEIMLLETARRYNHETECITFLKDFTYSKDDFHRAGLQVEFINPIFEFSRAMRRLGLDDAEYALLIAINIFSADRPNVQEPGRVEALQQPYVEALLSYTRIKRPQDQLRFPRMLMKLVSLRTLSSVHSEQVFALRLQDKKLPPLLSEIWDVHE
Hepatocyte nuclear factor 4-alpha (Homo sapiens), sequence (P41235 whole entry, looked up): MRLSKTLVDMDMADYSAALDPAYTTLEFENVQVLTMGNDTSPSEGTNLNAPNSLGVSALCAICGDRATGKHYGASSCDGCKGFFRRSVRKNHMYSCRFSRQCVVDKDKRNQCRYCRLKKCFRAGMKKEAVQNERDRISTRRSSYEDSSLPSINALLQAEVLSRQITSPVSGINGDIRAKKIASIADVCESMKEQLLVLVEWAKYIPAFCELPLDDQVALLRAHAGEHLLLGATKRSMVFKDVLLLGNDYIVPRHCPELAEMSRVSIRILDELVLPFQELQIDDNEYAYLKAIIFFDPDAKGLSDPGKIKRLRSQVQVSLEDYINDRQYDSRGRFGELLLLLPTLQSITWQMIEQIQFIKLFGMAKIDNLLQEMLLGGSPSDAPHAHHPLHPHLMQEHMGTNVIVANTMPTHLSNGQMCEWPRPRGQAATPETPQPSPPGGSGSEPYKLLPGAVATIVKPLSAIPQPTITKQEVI

Regarding `Cc1cnccn1`, the compound was classed as inactive in experiment [1], in experiment [2], in experiment [3] and in experiment [4].

In the case of `CN(N=O)C(=O)N[C@@H]1[C@@H](O)[C@H](O)[C@@H](CO)O[C@@H]1O`, the compound was called inactive in experiment [5], in experiment [2], in experiment [6] and in experiment [4].

Regarding `O=C=Nc1cccc2c(N=C=O)cccc12`, the compound was called inactive in experiment [7] and in experiment [4].

On to `O=C=NCc1cccc(CN=C=O)c1`, for which the compound was classed as inactive in experiment [1], in experiment [7], in experiment [6], in experiment [8] and in experiment [4].

Turning to `CCCCOC(=O)[C@H](C)O`, the call in experiment [3], in experiment [8] and in experiment [4] was inactive.

Regarding `CC(C)(C)c1cc(CCC(=O)OCC(COC(=O)CCc2cc(C(C)(C)C)c(O)c(C(C)(C)C)c2)(COC(=O)CCc2cc(C(C)(C)C)c(O)c(C(C)(C)C)c2)COC(=O)CCc2cc(C(C)(C)C)c(O)c(C(C)(C)C)c2)cc(C(C)(C)C)c1O`, the compound was called inactive in experiment [7], in experiment [6], in experiment [8] and in experiment [4].

For the compound `c1ccc(C[P+](c2ccccc2)(c2ccccc2)c2ccccc2)cc1`, the compound was classed as inactive in experiment [5], in experiment [7], in experiment [3], in experiment [8] and in experiment [4].

On to `O=S(=O)(O)CCC(F)(F)C(F)(F)C(F)(F)C(F)(F)F`, for which the compound was classed as inactive in experiment [7], in experiment [6] and in experiment [4].

As to `CCN=c1cc2oc3cc(NCC)c(C)cc3c(-c3ccccc3C(=O)OCC)c-2cc1C`, the call in experiment [5], in experiment [6], in experiment [3] and in experiment [4] was inactive.

As to `CCCC(=O)OCC(COC(=O)CCC)OC(=O)CCC`, the outcome in experiment [5], in experiment [6], in experiment [8] and in experiment [4] was inactive.

In the case of `O=C1C=CC(=O)N1c1ccccc1`, the outcome in experiment [2], in experiment [6] and in experiment [4] was inactive.

For the compound `CCCCCC/C=C/CCCCCCCC(=O)O`, the call in experiment [5], in experiment [6] and in experiment [4] was inactive. The AC50 in experiment [8] is 67.1 µM (active).

As for `OCCCc1cccnc1`, the call in experiment [5], in experiment [6], in experiment [3], in experiment [8] and in experiment [4] was inactive.

For `NCC(F)(F)C(F)(F)C(F)(F)C(F)(F)C(F)(F)C(F)(F)F`, the result in experiment [5], in experiment [6], in experiment [3] and in experiment [4] was inactive.

For the compound `CCCCCCCCn1sc(Cl)c(Cl)c1=O`, the compound was classed as inactive in experiment [7], in experiment [6] and in experiment [8]. Also, the concentration at half-maximal activity (AC50) in experiment [4] was 20.4 µM (active).

Take `Oc1ccc(C2(c3ccc(O)c(C4CCCCC4)c3)CCCCC2)cc1C1CCCCC1`: the call in experiment [5], in experiment [2], in experiment [6] and in experiment [3] was inactive. Also, the AC50 in experiment [4] was 51.3 µM (active).

As for `CCN(CC)c1ccc2c(c1)Oc1cc(N(CC)CC)ccc1C21OC(=O)c2ccccc21`, the outcome in experiment [5], in experiment [6] and in experiment [4] was inactive.

For the compound `OCCCCC(F)(F)C(F)(F)C(F)(F)C(F)(F)F`, the compound was called inactive in experiment [5], in experiment [6] and in experiment [4].

Turning to `CSc1ccc(Cl)cc1`, the outcome in experiment [5], in experiment [2], in experiment [6] and in experiment [4] was inactive.

Turning to `O=C(c1ccccc1)c1ccc(Cl)cc1`, the compound was called inactive in experiment [5], in experiment [6], in experiment [3], in experiment [8] and in experiment [4].

On to `CC(C)OC(=O)COc1ccc(Cl)cc1Cl`, for which the compound was classed as inactive in experiment [3], in experiment [8] and in experiment [4].

Take `COCCC(=O)OC`: the outcome in experiment [1], in experiment [2], in experiment [3] and in experiment [4] was inactive.

Take `NC(=O)C(F)(F)C(F)(F)C(F)(F)C(F)F`: the outcome in experiment [5], in experiment [6] and in experiment [4] was inactive.

For the compound `C=CC(=O)OCCC(F)(F)C(F)(F)C(F)(F)C(F)(F)F`, the result in experiment [5], in experiment [6], in experiment [8] and in experiment [4] was inactive.

On to `NC(O)(C(F)(F)F)C(F)(F)F`, for which the compound was classed as inactive in experiment [6] and in experiment [4].

For `NC(=O)C(F)(F)C(F)(F)C(F)(F)C(F)(F)C(N)=O`, the outcome in experiment [6] and in experiment [4] was inactive.

In the case of `OCC(F)(F)C(F)(F)C(F)(F)CO`, the compound was classed as inactive in experiment [6], in experiment [8] and in experiment [4].

Consider `CC(C)CCCC(C)CCO` (configuration not stated), for which the compound was called inactive in experiment [5], in experiment [7], in experiment [3], in experiment [8] and in experiment [4].

For the compound `CC(C)=CCCC(C)O` (configuration not stated), the outcome in experiment [5], in experiment [6] and in experiment [4] was inactive.
